Measurements as given in PubChem BioAssay AID618 (Sanford-Burnham Center for Chemical Genomics, 2007).
Among all 87,000 compounds or so, about 540 (0.62%) were called active. How the calls were made is not given here. The sample as a whole holds a higher share of actives than the screen did. Measured potencies and affinities stand elsewhere.

experiment: MT1-MMP gene expression reporter suppression – cell-based, luciferase reporter, luminescence (AID 618); settings: MT1-MMP promoter luciferase reporter cells;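 further: actives suppress MT1-MMP promoter-driven transcription so potencies describe inhibitors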

outcome, active:
CCOc1cc(/C=N/n2cnnc2)c(Br)cc1O, O=C(NCCOc1ccccc1)c1ccc2c(c1)OCO2, COc1cccc2c1C(=O)c1c(O)c3c(c(O)c1C2=O)C[C@@](O)(C(C)=O)C[C@@H]3O[C@H]1C[C@H](N)[C@H](O)[C@H](C)O1, COc1ccc(C2=Nn3c(nnc3-c3ccccc3OC)SC2)cc1OC, CN(C)CC(C(=O)c1ccccc1)c1ccccc1 (stereo unspecified), CN(C)c1ccc(N/C=C/C(=O)c2ccccc2)cc1, CS(=O)(=O)c1nc(-c2ccccc2)cc(C(F)(F)F)n1, CCOC(=O)c1c(C)sc2c1N(C(=O)CCl)c1cc(Cl)ccc1S2, COc1ccccc1N1CCN(c2nc(C)nc3c2oc2ccccc23)CC1, Cc1cc(NCCCn2ccnc2)n2ncc(-c3ccccc3)c2n1

outcome, inactive:
CCCCn1c(CCNC(=O)CCC)nc2ccccc21, CN(C)CCNC(=O)c1coc(=O)c(Br)c1, COC(=O)Nc1nc2ccc(C(=O)c3ccccc3)cc2[nH]1, COC(=O)c1nn(-c2c(C)n(C)n(-c3ccccc3)c2=O)cc1O, CCC1=C2CC[C@H]3C(=O)N(CC(=O)OC)C(=O)[C@H]3[C@H]2[C@@]2(Cc3ccccc3)C(=NCCc3c[nH]c4ccccc34)OC(=O)N2C1=O, Nc1ccc2nn(-c3cccc4ccccc34)nc2c1, Cc1ccc(NC(=O)c2noc3c2CCCCC3)cc1, CCCCCCSC1=C(C#N)C(c2ccc(C)o2)CC(=O)N1 (stereo unspecified), CNS(=O)(=O)c1ccc(Oc2ccc(S(=O)(=O)NC)cc2)cc1, Cc1cc2c(c(=O)n1C1CC1)C(c1cccc(Cl)c1)C(C#N)=C(N)O2 (stereo unspecified), Cc1nn(C)cc1C=NCCOCc1ccccc1, Cc1nnc(NC(=O)C2COc3ccccc3O2)s1 (stereo unspecified), NS(=O)(=O)c1ccc(NS(=O)(=O)c2cccs2)cc1, CC1C(=O)CCN(C(C)(C)C)C1C (stereo unspecified), COc1ccc(-c2cc(C(F)(F)F)nc(S(C)(=O)=O)n2)cc1OC, CCOC(=O)N1CCN(CCC(=O)Nc2ccccc2OC)CC1, COc1ccc(N(C)S(=O)(=O)c2ccc3c(c2)oc(=O)n3C)cc1, CCCCCn1c(=O)[nH]c2cc(C(=O)N3CCN(CC)CC3)ccc2c1=O, Cc1cccc(OCC(=O)Nc2cccc(O)c2)c1, COCCNC(=O)CNS(=O)(=O)c1ccc2nc(C)sc2c1, CC(=O)c1cccc(NC(=O)c2cc3ccccn3n2)c1, Cc1cc(C)nc(N2CCCC(C(=O)Nc3ccc4c(c3)OCCO4)C2)n1 (stereo unspecified), Cc1cc(N)n2nc(C)c(-c3ccccc3)c2n1, COCCn1c(-c2ccccc2F)n[nH]c1=S, N#CC1=C(N)Oc2cc(O)ccc2C1c1ccccc1 (stereo unspecified), CN1CCc2c(sc3c2c(=O)n(-c2ccccc2)c2nnc(SCc4ccc(Cl)cc4)n32)C1, O=C(COc1ccccc1)Nc1nc2ccccc2[nH]1, CCOc1ccccc1N1CC(C(=O)N2CCc3ccccc3C2)CC1=O (stereo unspecified), Cc1ccc(C(=O)Nc2cc(Cl)ccc2N2CCCCC2)s1, Cc1cc(C(=O)Nc2ccc3c(c2)OCCO3)co1, CN1/C(=C/C=N/n2cnnc2)C(C)(C)c2ccccc21, Cc1cc(C(=O)CSc2nnc(-c3ccccc3F)o2)c(C)n1Cc1cccs1, Cc1ccc(C)c(-c2nc3cc(N)ccc3o2)c1, Cc1c(C(=O)c2ccc(Cl)cc2Cl)cnc2cc3c(cc12)OCO3, COc1ccc(OC)c(S(=O)(=O)Nc2ccc(CC(=O)O)cc2)c1, O=C(C1CCCCC1)N(Cc1ccccc1)c1ccccn1, Cc1cc2ccccc2c(=O)n1CC(=O)Nc1ccc2c(c1)OCCO2, CCOc1ccc(C2=Nn3c(nnc3-c3ccc(OC)cc3)SC2)cc1, CN=Cc1c(NC)nc2c(C)cccn2c1=O, Cc1cc(C)nc(NC(=O)c2cc3ccccc3o2)n1, COc1ccc(Nc2nc(C)c3ccccc3n2)cc1, O=c1[nH]nc(Cc2ccc(Cl)cc2)c2ccccc12, CCn1c(=NC(=O)CN2C(=O)CCC2=O)sc2c(C)cc(C)cc21, CCC(=O)Nc1ccc(NC(=O)c2cccc(OC)c2)nc1, O=C(c1ccc2nc(N3CCCCC3)sc2c1)N1CCN(Cc2ccc3c(c2)OCO3)CC1, c1ccc(-c2cc(-c3nc(-c4ccccn4)no3)c3ccccc3n2)cc1, CCOCCCNC(=O)c1ccc(OC)cc1, CC(=O)CSc1nnc(-c2ccc3c(c2)OCO3)o1, CCCCCn1c(N)c(-c2nc3ccccc3s2)c2c([N+](=O)[O-])nn(C)c(=O)c21, Cc1ccc(C2C(C#N)=C(N)Oc3n[nH]c(C)c32)cc1 (stereo unspecified), COc1cccc(C2CC(=O)Nc3cc4c(cc32)OCCO4)c1OC(C)C (stereo unspecified), O=C(Nn1cnnc1)c1cc(-c2ccccn2)nc2ccccc12, Cc1cc(C)cc(OCc2nc3ncc(Br)cc3[nH]2)c1, CC(Cc1ccccc1)NC(=O)C1CCCNC1=O (stereo unspecified), COc1cccc(CSc2nc3sc(C)c(C)c3c(=O)n2Cc2ccco2)c1, O=C(CN1C(=O)C2C3C=CC(C3)C2C1=O)N1CCc2ccccc2C1 (stereo unspecified), Cc1nnc(SCCn2c(N3CCN(C)CC3)nc3c2c(=O)[nH]c(=O)n3C)s1, O=C(O)c1ccc(COc2ccc(Cl)cc2)o1, CCCCCCn1c(N2CCN(c3ccccc3)CC2)nc2c1c(=O)n(C)c(=O)n2C, COCCn1c(C)cc(C2=NNC(=Nc3ccc(OC)cc3)SC2)c1C, O=[N+]([O-])/C(C(Cl)=C(Cl)Cl)=C(\Nc1ccc(F)cc1)n1cncn1, O=C(Nc1ccc(N2CCOCC2)c(Cl)c1)c1ccco1, O=C(NCCc1ccc(Cl)cc1)c1nnc(Cc2ccc(Cl)cc2)o1, O=C(Nc1ccc(NC(=O)C2CCCCC2)nc1)c1ccco1, CCOC(=O)CS(=O)(=O)c1nc(-c2ccccc2)cc(C(F)(F)F)n1, Nc1cccc(-c2nc3ccccc3[nH]2)c1
